Bioassay records as filed in PubChem.
Pf Dd2 inh = Plasmodium falciparum Dd2 growth inhibition | P. falciparum Dd2 growth, SYBR Green, 72 h | Potency, µM (top dose mostly 28.9 µM), actives largely listed as inhibitors | 120,000 tested, 4.3% active; active = well fitted inhibition curve with a large enough effect; also: nearly all actives have a fitted effect of over 65% in size
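Infected erythrocytes (Dd2, 0.3% parasitemia, 2.5% hematocrit final) are added to compound in RPMI-1640/Albumax II medium, grown 72 h at 37C in low oxygen, then lysed with saponin/Triton-X containing SYBR Green and read by fluorescence.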
Each line names hits and unclear results; the compound was inactive in the other large screens; ! = not active in a repeat. The entries come from a sample that favours hits as a whole.

CCOC(=O)C1=C(C)N=C2SC=C(CC(=O)N3CCCC3)N2C1c1cccc(F)c1 (stereo not drawn)	none
CCOC(=O)C1=CN(CC(=O)NCc2ccc(Cl)cc2)S(=O)(=O)N=C1C	none
O=C1COC[C@H]([C@H](O)c2ccc(NS(=O)(=O)c3ccc(F)cc3)cc2)N1	none
c1cnc2[nH]cc(-c3nc4ccncc4[nH]3)c2c1	Pf Dd2 inh 10µM!
CCc1ccccc1NC(=O)c1ccc2c(c1)c(C)c(C)n2Cc1ccccc1	Pf Dd2 inh 11.2µM
CCN(CC)CCn1c(=N)n(CC(O)COc2ccccc2C)c2ccccc21 (stereo not drawn)	Pf Dd2 inh 1.3µM
CCOC(=O)c1sc(NC(=O)c2nc3nc(C)cc(C(F)F)n3n2)c(C(=O)OC)c1C	none
Cn1c(CCNC(=O)c2ccccc2C2CCNC2)nc2ccccc21 (stereo not drawn)	none
COc1ccc(Cn2ccc3nc(C)c(C(=O)N4CCN(c5ccc(F)cc5)CC4)cc3c2=O)cc1	none
Cn1cc(CN2C[C@H](C(=O)NCc3cccc(F)c3)C[C@H]2c2cccc(C(F)(F)F)c2)cn1	Pf Dd2 inh 8.9µM
COc1cc(OC)c(OC)cc1CN1C[C@@H]2C(=O)N(C)C(=O)[C@@H]2C1	none
CSc1cccc(NC(=O)O[C@@H]2CC[C@]3(C)C(CC[C@@H](O)[C@H]3CC(=O)N3CCC[C@H]3CO)[C@]2(C)CO)c1 (stereo partly drawn)	none
CC(C(=O)N1CCC(C(=O)N2CCCCCCNC(=O)CC2)CC1)c1ccccc1 (stereo not drawn)	none
COc1ccccc1CNC(=O)c1ccc2c(c1)N(Cc1ccc(C)cc1)CCS2	Pf Dd2 inh 10µM
CO[C@@H]1CO[C@H]2[C@@H]1OC[C@@H]2n1nnnc1C(C)C	none
Cc1nc(N2CCN(C(=O)c3ccc(C)c(F)c3)CC2)cc(C(F)(F)F)n1	none
Cc1cc(N2CCC(C(=O)NCCC(C)C)CC2)n2nc(C)c(-c3ccc(Cl)cc3)c2n1	none
NC(=O)[C@H](Cc1cccs1)NC(=O)[C@@H]1[C@@H](NC(=O)Nc2ccc(F)cc2F)CCN1C(=O)c1cnccn1	none
CCc1ccc(Oc2c(C(F)(F)F)oc3c(CN4CCN(C)CC4)c(O)ccc3c2=O)cc1	Pf Dd2 inh 0.28µM
COC1CCC12CCN(C(=O)c1cccc(C)c1)CC2 (stereo not drawn)	none
COc1cccc(Nc2ncc(-c3cccc(N(C)C)c3)c3c2OCC3)c1	none
CCc1nn2c(=O)cc(COC(=O)C(c3ccccc3)c3ccccc3)nc2s1	none
COc1cccc(NC(=O)Cn2c(-c3ccc(F)cc3)nc(C)c(CCO)c2=O)c1	none
O=C(c1ccc(Cl)cc1)N1CCC(N(C(=O)C2CC2)C2CCOCC2)CC1	none
COC(=O)N1CCC2(C1)C(=NC1CCCCC1)NC(=O)N2c1cccc(OC)c1 (stereo not drawn)	none
c1ccc(-c2nc(C3CCNC3)no2)cc1 (stereo not drawn)	none
CCOC(=O)C1(Cc2ccc(Cl)cc2)CCNCC1	Pf Dd2 inh 3.5µM
CN(C)C[C@@H]1CN(Cc2ccncc2)C[C@H]1NC(=O)C1CCOCC1	none
COc1cccc(CC(=O)N2CCC3(CC2)CC(OC)CCO3)c1 (stereo not drawn)	none
O=C1CO[C@H]2CN(Cc3ncc[nH]3)C[C@H]2N1Cc1ccc(F)cc1	none
Cc1ccc(C(c2cccnc2)n2cc(-c3cncnc3)nn2)cc1C (stereo not drawn)	none
c1ncnc(NCC2(N3CCOCC3)CCCCCC2)n1	none
COc1ccc(OC)c(NC(=O)CN2C(=O)c3ccccc3Sc3ccc(C(=O)N4CCCC4)cc32)c1	Pf Dd2 inh 10µM
CC(C)CNc1ccc2c(n1)C(C)(C(=O)Nc1ccn(C)n1)CN(Cc1ccccc1)C2 (stereo not drawn)	none
COC(C)(C)C(=O)N1CCN(c2nc(-c3ccccc3)nc3c2CCC3)CC1	none
O=C(NC[C@H]1O[C@@H](CO)[C@@H](O)[C@H]1N1CCN(c2cccc(C(F)(F)F)c2)CC1)Nc1ccccc1	none
COc1ccc(C2C(C(N)=O)=C(C)Nc3nc(-c4ccccc4Cl)nn32)cc1 (stereo not drawn)	none
Cc1ccccc1CN1Cc2nc(-c3ccccc3)ccc2OCC1=O	none
CCn1ncc(N2CCCC(CC(=O)Nc3ccccc3OC)C2)cc1=O (stereo not drawn)	none
CC(C)C[C@@H]1N[C@H](C(=O)NCc2ccccc2)Cc2c[nH]c3cccc1c23	none
COCCN(Cc1ccco1)C(=O)c1cc2c(=O)[nH]c3ccc(C)cc3c2s1	none
COC(=O)[C@@H]1Cc2ncn(Cc3ccc(OC)cc3)c2CN1Cc1cccc(C#N)c1	Pf Dd2 inh 13µM
CCCC(=O)N1CCC2(CC1)NCCc1c2[nH]c2ccc(OC)cc12	none
COc1ccccc1CNC(=O)c1ccc(-c2nc(CN3CCc4ccccc43)c(C)o2)cc1	Pf Dd2 inh 10µM
O=C(O)C1(Cc2ccccc2F)CCCN(c2ncnc3sccc23)C1 (stereo not drawn)	none
CCCN1CCC2(CCN(C(=O)c3ccc(F)cc3)CC2)Oc2ccccc21	none
COc1ccccc1-c1cc2nc(C)c(CCC(=O)Nc3cc(C)ccc3C)c(C)n2n1	none
COCc1nc2nc(-c3ccccc3)c(-c3cccnc3)cc2n1C	none
CCOc1ccc2c(c1)c(=O)c(S(=O)(=O)c1ccc(C)cc1)cn2Cc1ccccc1Cl	Pf Dd2 inh 13µM
CC(C)N1C(=O)CO[C@H]2CCN(Cc3ccccn3)CC[C@@H]21	none
Cn1cc(-c2cnc(Nc3ccncc3)c3c2CCO3)cn1	none
CN(C)C(=O)c1ccc(-c2ccc(N3CCCCCC3)nc2)cc1	none
O=C(Cn1c(=O)c2c(n1Cc1ccccc1)CN(Cc1ccccc1)CC2)Nc1cccc(F)c1	none
O=C(O)c1ccc(-c2nc3ccncc3[nH]2)cc1	Pf Dd2 inh 1.3µM!
COCCNc1ccc2nnc(-c3ccc(C)cn3)n2n1	none
Cc1cc(C)cc(Nc2cc(C(=O)NCCCN(C)C3CCCCC3)c3ccccc3n2)c1	Pf Dd2 inh 6.3µM
Cc1ccc(C)c(C(=O)N2CCC(C3CCNC3)CC2)c1 (stereo not drawn)	none
CCN(CC)CCCNC(=O)Cc1ccc(NC(=O)N2CCCCc3ccccc32)cc1	none
COCc1cc(C)nc2sc(C(=O)Nc3ccc(OC(F)(F)F)cc3)c(N)c12	Pf Dd2 inh 4µM
Cn1c(=O)c2c(-c3ccccc3)n(CCCO)cc2n(C)c1=O	none
COc1cccc(C(=O)N2CCC(N3C[C@H](O)C[C@H]3C(=O)N3CCN(C(C)C)CC3)CC2)c1	none
COc1cccc(NC(=O)C2CCN(S(=O)(=O)c3ccc4[nH]c5c(c4c3)CCCCC5)CC2)c1	none
C=CCN1CC(C(=O)N2CCn3nc(Cc4ccccc4)cc3C2)CC1=O (stereo not drawn)	none
CC(NC(=O)c1noc(-c2ccc3c(c2)OCO3)n1)c1ccc(F)cc1 (stereo not drawn)	none
CCN1CCCC2(Cc3ccccc3CN(C(=O)CCNC(C)=O)C2)C1 (stereo not drawn)	none
CCN(CC)C(=O)c1c(NC(=O)c2cccc(C)c2)sc2c1CCC(C)C2 (stereo not drawn)	none
C[S+](=O)([O-])c1ccc(-c2nc(C(=O)N3CCN(c4ncccn4)CC3)n3ccccc23)cc1	Pf Dd2 inh 7.1µM
COCC1CN(C(C)=O)CC12CCN(C(=O)COc1cccc(C)c1)CC2 (stereo not drawn)	none
CCC(=O)N1CCc2c(C(=O)NCc3cccc(F)c3)cccc21	none
CCOC(=O)c1cccc(Nc2cc(-c3ccccc3)ncn2)c1	none
